MITF act – activators of MITF-driven TRPM1 promoter activity in SK-MEL-5 cells | 0.75% of 300,000 active | activation, % at 12.5 µM | AID 588334 | SK-MEL-5 TRPM1-promoter luciferase, 24 h; % of positive control, neutral wells = 0;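 active means mean activation of at least 80% with every replicate also reaching 80%; inconclusive means mean reaches 80% but some replicate falls short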;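 further: 0% = neutral control wells and 100% = parthenolide positive control wells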
Wnt bcat act – Wnt/beta-catenin pathway activation; Wnt/beta-catenin reporter cell assay, activator, plate reader; AID 743398; activation, % at 9.35 µM; 1.2% of 300,000 active; in the data active means activation above about 30%, passing the limit was not always enough; inconclusive means no clear call, values can overlap the other calls;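 further: 0% = neutral control wells and 100% = positive control wells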
TRPM1 prom inh – reduces MITF-dependent TRPM1 promoter luciferase signal | 0.83% of 330,000 active | SK-MEL-5 TRPM1 promoter luciferase, 24 h | AID 488899 | inhibition, % at 12.5 µM;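 active means mean inhibition across replicates of 60% or more, whatever share of single replicates reaches that level; inconclusive means some that reach 60%, reason not given; inactive means mean inhibition across replicates below 60%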
NSD2 HMT inh – NSD2 (human) methyltransferase inhibition; O96028; NSD2 peptide methylation, AlphaScreen, 120 min; inhibition, % at 12.5 µM; 0.54% of 310,000 active; AID 743445; in the data active means inhibition above about 50%
PfHsp90 yeast 2 – reduces growth (ATP signal) of yeast expressing P. falciparum Hsp90. S. cerevisiae expressing PfHsp90, BacTiter-Glo ATP, 48 h; yeast lacking PDR1 and PDR3 efflux regulators. inhibition, % at 9.4 µM. 0.32% of 310,000 active. AID 504621;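 active means every replicate shows inhibition above about 80%, whatever the replicate mean, limit read from the data; inconclusive means mean inhibition reaches the set limit but some replicate falls short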;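 further: 0% = DMSO neutral controls and 100% = 20 µM radicicol positive controls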
N-glyco inh – blocks N-linked glycosylation in D54 reporter cells | D54 ERlucT glycosylation luciferase reporter, 24 h; percent of 100 nM tunicamycin response | 0.23% of 360,000 active | reporter increase, % at 12.5 µM;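 active means mean luciferase reporter signal, scaled so untreated is 0 and the glycosylation-blocking control 100, at or above a set limit in every replicate; inconclusive means mean reaches the limit but not every replicate does; inactive means mean below the limit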;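 further: luciferase carries N-glycosylation sites so blocking glycosylation raises the light; 0% = median of neutral control wells and 100% = median of 100 nM tunicamycin wells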
* marks the source's active call; other numbers are inactive results; ? = inconclusive; · = no result shown. This is a sample that favours compounds with a hit; in the whole collection about 2.9% have one here.

SMILES	MITF act	Wnt bcat act	TRPM1 prom inh	NSD2 HMT inh	PfHsp90 yeast 2	N-glyco inh
Cc1ccc2c(c1)COc1c3ccc(C(=O)NCCO)cc3nn1-2	102*	52*	-105	·	·	0
CCC(=O)Nc1ccc2c(c1)Cc1cc(NC(=O)CC)ccc1-2	2	2	-6	-3	2	0
CCN(CC)C(=O)CSc1nnc2nnc3cc(Cl)ccc3n12	·	6	72*	29	-3	1
Cc1ccc(S(=O)(=O)/N=C2/NC(=O)/C(=C/c3cccnc3)S2)cc1	6	·	-4	4	-8	1
CCCCCCCCN1C(=O)[C@@H](CC(=O)NCc2cccs2)C[C@@]2(C(=O)OC)C1=C[C@H](C(C)(C)C)O[C@@H]2C	·	-10	·	·	·	·
COc1ccc(C(=O)CSc2nnc(-c3ccccn3)n2-c2ccccc2)cc1	·	·	·	-5	·	·
COc1cc(N=Nc2cccc(S(N)(=O)=O)c2)c2ccccc2c1N	-71	26	74*	10	-4	116*
CC1CCc2c(sc(/N=C/N(C)C)c2C#N)C1 (stereo unspecified)	55	39*	-49	5	-18	1
COc1ccc(N2CCN(C(=O)Cn3cncn3)CC2)cc1	5	-1	-2	·	5	-1
COc1ccc(-c2ccccc2)cc1NC(=O)[C@@H]1O[C@H](CO)[C@H](O)[C@H](O)[C@H]1O	·	-1	·	-14	·	0
Cc1ccc(S(=O)(=O)NC2CC3CCC2C3)cc1 (stereo unspecified)	·	3	·	-2	·	-4
Cc1nn2cc(-c3ccc(Cl)cc3)nc2s1	·	71*	0	-2	·	-13
COc1ccc2nc3oc(C(=O)N4CCCCC4)cc3cc2c1	84*	?	-80	-11	24	-7
Cc1c(C(=S)Nc2ccccc2)cnn1-c1ccccc1	96*	?	-83	0	11	-5
Cc1cccc(NC(=O)COc2ccc(Br)cc2/C=N/O)c1	122*	15	-115	-2	5	-2
O=c1[nH]n(-c2ccccc2)c(=O)cc1Cl	-7	-2	9	1	0	0
C#CCOCCOCCOCCNc1nc(N2CCN(C(=O)CCCCCCCCCCNC(=O)Cn3cc(C[C@@H](C)O)nn3)CC2)nc(N2CCN(C(=O)CCCCCCCCCCNC(=O)[C@@H](CCSC)n3cc(CCO)nn3)CC2)n1	-77	·	79*	·	16	-3
CCOC(=O)c1c(NC(C)=O)sc2c(OCCN(CC)CC)c(Br)ccc12	23	2	-24	-1	-16	85*
CCc1cc2c(nc1CC)CCCN2S(=O)(=O)c1cccs1	·	2	·	·	·	·
CCOC(=O)N1CCc2cc(OC)c(OC)c3c2c1cc1cc(OC)c(OC)cc13	·	-1	22	12	-19	26*
OC(Cn1cncn1)c1ccc(Cl)cc1 (stereo unspecified)	-1	·	0	-2	-14	0
O=C(Nc1ccc2oc(-c3ccncc3)nc2c1)c1ccc([N+](=O)[O-])o1	-71	-6	72*	-2	-37	3
Cc1ccc2nc(C)cc(Nc3ccc([N+](=O)[O-])cc3)c2c1	-84	-8	84*	4	3	-12
COc1ccc(-c2ccc3c(n2)CCCN3S(=O)(=O)c2ccc(C(F)(F)F)cc2)cc1	·	-6	·	·	·	·
O=C(CN1CCCCC1)Nc1scc2c1c(=O)oc1ccccc12	·	38*	-64	·	-8	2
SMILES	MITF act	Wnt bcat act	TRPM1 prom inh	NSD2 HMT inh	PfHsp90 yeast 2	N-glyco inh
Cc1ccc(NC(=O)C2=NNC(=O)CC2)cc1F	40	34*	-37	-1	-2	1
Cc1cccc(/C(N)=N/OC(=O)c2ccncc2)c1	69	34*	-68	·	-50	-8
Cc1cc(/C(N)=N/OC(=O)c2ccc(Cl)cc2)no1	·	0	-161	-1	2	-4
O=C(NCc1ccccc1Cl)c1cccc2c1C(=O)c1ccc(-c3ccc(OC(F)(F)F)cc3)cc1S2(=O)=O	-67	·	·	·	-5	304*
Fc1ccc(CSc2ncnc3c2ncn3C2CCCCO2)cc1 (stereo unspecified)	69	-3	-76	-1	15	-2
O=C(NC1CCC1)C1CCC(=O)N(Cc2cccc(F)c2)C1 (stereo unspecified)	4	3	-7	-4	9	0
Cc1cccc(/C(N)=N/OC(=O)Cc2cccs2)c1	95*	·	-90	-1	18	-1
COc1ccc(C(=O)O/N=C(\N)c2ccccn2)cc1	-80	0	81*	11	72	-19
C=CCOC(=O)C1=C(C)NC(=S)NC1/C=C/c1ccccc1 (stereo unspecified)	2	-3	-1	3	-4	-1
Oc1cccc(/C=C/c2ccc3cccc(O)c3n2)c1	12	40*	-13	1	-35	-9
CSc1ccc(CNc2ccc(Cl)cc2)cc1	101*	-1	-104	·	5	-3
O=[N+]([O-])c1ccc(N2CCOCC2)nc1	8	·	-2	1	13	1
COc1cccc(Oc2ccc(C(F)(F)F)cc2NC(=O)CN2C(=O)NC3(CCCC3)C2=O)c1	-25	-16	25	-3	1	86*
Cc1cc(C)cc(-n2c(C)cc(C(=O)CSc3nnnn3C)c2C)c1	16	·	-13	4	-11	-1
Cc1csc(N2CCN(c3cc4c(cc3Cl)nc(-c3ccncc3)n4CCCN3CCCC3)CC2)n1	-89	-6	90*	·	-4	-2
O=C(N/N=C/c1ccco1)Nc1ccccc1	48	38*	-40	1	-15	-1
Cc1nn(-c2ccccc2)c(C)c1/C=N/NC(=O)c1[nH][nH]c(=O)c1C	·	·	·	5	·	·
Cc1ccc(CN2CCC(=O)N2)cc1	-10	0	11	-1	-1	2
CC1CCN(C(=O)CN2C(=O)c3ccccc3S2(=O)=O)CC1	-7	48*	7	-1	-1	-9
COc1ccccc1CNC(=O)C1CC2Cn3c(nc4cc(C)c(C)cc43)C2N1C (stereo unspecified)	12	?	-10	·	9	1
CCN1C(=O)CC(C(C)C)N(C2CCCC2)c2nc(Nc3ccc(C(=O)NC4CCN(C)CC4)cc3OC)ncc21 (stereo unspecified)	-82	·	84*	·	-4	18
Cc1ccc(Nc2cc(C)nn2-c2nc(C)cc(C)n2)cc1	·	13	13	-1	-25	-1
C/C=C/C=C/C(=O)c1cc(C)c(OC(=O)CNC(=O)OC(C)(C)C)c(C)c1O	·	-3	·	·	·	·
CN(C)CCCn1c(=S)[nH]c2ccccc2c1=O	5	1	-5	16	-30	1
CC(C)(C)c1ccc(C(=O)Nc2ccc(CC(=O)O)cc2)o1	-73	·	73*	6	29	-5
Cc1cc(C)c2c(N)c(C(=O)N/N=C/c3ccccc3)sc2n1	·	47*	-82	2	20	-2
COC(=O)c1cc2c(c3c4cc(OC)ccc4n(S(=O)(=O)c4ccccc4)c13)C(=O)N(Cc1ccc(C(F)(F)F)cc1)C2	·	-4	·	0	·	·
O=[N+]([O-])c1cc(F)c2cccnc2c1O	-15	7	20	11	-53	7

Screens deposited in PubChem BioAssay by Broad Institute.
